Test results reported in PubChem BioAssay (NCATS).
Records with an inconclusive call do not appear. Calls of active or inactive are those of the source. Calls follow the shape of the dose curve; as a rule, active = well fitted curve in the direction sought with a large enough effect; inconclusive = small, poorly fitted or top-dose-only effect, or another doubt; inactive = no such curve, though single readings can be large; an effect the other way counts as inactive or inconclusive.

Columns and labels:
[1] = P-glycoprotein substrates identified in KB-8-5-11 adenocarcinoma cell line, qHTS therapeutic library screen (AID 1346987); also: nearly all actives have a fitted effect of over 65% in size; also: potency is read from the fitted curve at half-maximal effect
Method in brief: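 Human cervical adenocarcinoma KB-8-5-11 cells, selected in colchicine to over-express P-gp and assayed without it, were exposed for 72 h to titrated compounds. An ATP-based luminescent viability signal gave AC50.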

[2] = Primary qHTS for inhibitors of nuclear receptor binding SET domain protein 2 (NSD2) in an isogenic RCH-ACV NSD2 p.E1099K mutant (9B) (AID 1645876); also: nearly all actives have a fitted effect of over 70% in size; also: potency is read from the fitted curve at half-maximal effect
[3] = biological target: Phospholipid hydroperoxide glutathione peroxidase GPX4 (Homo sapiens) (UniProt P36969); test: Primary qHTS Assay for Inhibitors of Recombinant Selenoprotein Glutathione Peroxidase 4 (GPX4) (AID 1845192); also: nearly all actives have a fitted effect of over 65% in size
Method in brief: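 Steps: GPX4 plus compound, 30 min RT; add GR/GSH/NADPH master mix; start with cumene hydroperoxide; read 340/450 nm fluorescence at 0 and 15 min. Finals were 200 nM GPX4, 1 mM GSH, 0.5 mM CHP, 0.5 mM NADPH, 100 nM GR.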

[4] = biological target: Luciferin 4-monooxygenase (Photinus pyralis) (UniProt P08659); test: Primary firefly luciferase (FLuc) qHTS assay for identification of artifact compounds. (AID 1845220); conditions: outcome: dose series up to 54.1 µM unless noted; also: nearly all actives have a fitted effect of over 60% in size
Method in brief: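 Enzymatic FLuc inhibition assay: compounds pre-exposed to luciferin/ATP (10 uM each) for 15 min, then purified P. pyralis enzyme at 10 nM added. Read-out: luminescence at 5 min.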

[5] = test system: Nanoluciferase (engineered Oplophorus gracilirostris luciferase); test: Primary Nanoluciferase (NLuc) qHTS assay for identification of artifact compounds. (AID 1845222);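 also: NLuc secreted into diluted conditioned medium of S16 cells; 0% = DMSO and -100% = no enzyme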
Method in brief: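 S16 cell supernatant NLuc, 1:55; cpds qHTS; 15 min RT dark; Nano-Glo substrate 1:100, 5 min; luminescence; Hill fit of % inhibition.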

CRL-7250 = normal cell line; test: Cytotoxic Profiling of Annotated Libraries Using Quantitative High-Throughput Screening (AID 1296008); conditions: Five cell lines viability, CellTiter-Glo ATP luminescence, 48-72 h; max response: stronger effect = lower value; also: nearly all actives have a fitted effect of over 60% in size; also: potency is read from the fitted curve at half-maximal effect; as to max response: % is scaled to controls: 0 for no effect and ±100 for the full control effect
Method in brief: (§1)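 Cells exposed to compounds for 48 or 72 hr at 37 degrees Celsius. Viability read as ATP-coupled luminescence with CellTiter-Glo after 10 min at room temperature.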

HEK293 = test: as above; conditions: Five cell lines viability, CellTiter-Glo ATP luminescence, 48-72 h; max response: stronger effect = lower value
Method in brief: as §1

HaCat = test: as above; conditions: Five cell lines viability, CellTiter-Glo ATP luminescence, 48-72 h; max response: stronger effect = lower value
Method in brief: as §1

NIH3T3 = test: as above; conditions: Five cell lines viability, CellTiter-Glo ATP luminescence, 48-72 h; max response: stronger effect = lower value
Method in brief: as §1

C33A = test: Primary qHTS to identify gynecologic anti-cancer compounds using libraries of approved drugs and bioactive compounds (AID 1345084); conditions: Gynecologic cancer cell panel viability, ATPlite luminescence, 48 h; series mostly up to 57.5 µM; also: nearly all actives have a fitted effect of over 55% in size; also: potency is read from the fitted curve at half-maximal effect
Method in brief: (§2)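 Luminescence from the ATPlite ATP-monitoring reagent indicates viable cell number; lower signal means cytotoxicity. Cells received compound 16 h after seeding and were exposed for 48 h across five concentrations.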

CASKI = test: as above; conditions: Gynecologic cancer cell panel viability, ATPlite luminescence, 48 h; series mostly up to 57.5 µM
Method in brief: as §2

Es-2 = test: as above; conditions: Gynecologic cancer cell panel viability, ATPlite luminescence, 48 h; series mostly up to 57.5 µM
Method in brief: as §2

HeLa = test: as above; conditions: Gynecologic cancer cell panel viability, ATPlite luminescence, 48 h; series mostly up to 57.5 µM
Method in brief: as §2

Hek293T = test: as above; conditions: Gynecologic cancer cell panel viability, ATPlite luminescence, 48 h, control line for the selectivity index; series mostly up to 57.5 µM
Method in brief: as §2

OV90 = test: as above; conditions: Gynecologic cancer cell panel viability, ATPlite luminescence, 48 h; series mostly up to 57.5 µM
Method in brief: as §2

Tov-21-G = test: as above; conditions: Gynecologic cancer cell panel viability, ATPlite luminescence, 48 h; series mostly up to 57.5 µM
Method in brief: as §2

Tov112D = test: as above; conditions: Gynecologic cancer cell panel viability, ATPlite luminescence, 48 h; series mostly up to 57.5 µM
Method in brief: as §2

[6] = Primary qHTS for inhibitors of nuclear receptor binding SET domain protein 2 (NSD2) in an RCH-ACV wild type WT cells (2C) (AID 1645877); also: potency is read from the fitted curve at half-maximal effect; nearly all actives have a fitted effect of over 70% in size
[7] = biological target: Glutathione peroxidase 1 (Homo sapiens) (UniProt P07203); test: Primary qHTS Assay for Inhibitors of Recombinant Selenoprotein Glutathione Peroxidase 1 (GPX1) (AID 1845191); also: nearly all actives have a fitted effect of over 65% in size
Method in brief: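 GR-coupled readout: NADPH consumption tracked by fluorescence, ex 340/em 450 nm, at t=0 and after 15 min at RT. Final mix 10 nM GPX1, 1 mM GSH, 0.5 mM CHP, 0.5 mM NADPH, 100 nM GR, 0.01% BSA, following 30 min enzyme–compound preincubation.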

PA-1 = test: Primary qHTS to identify gynecologic anti-cancer compounds using libraries of approved drugs and bioactive compounds (AID 1345084); conditions: Gynecologic cancer cell panel viability, ATPlite luminescence, 48 h; series mostly up to 57.5 µM; also: nearly all actives have a fitted effect of over 55% in size; also: potency is read from the fitted curve at half-maximal effect
Method in brief: as §2

Phospholipid hydroperoxide glutathione peroxidase GPX4 (Homo sapiens), sequence (P36969 whole entry, looked up): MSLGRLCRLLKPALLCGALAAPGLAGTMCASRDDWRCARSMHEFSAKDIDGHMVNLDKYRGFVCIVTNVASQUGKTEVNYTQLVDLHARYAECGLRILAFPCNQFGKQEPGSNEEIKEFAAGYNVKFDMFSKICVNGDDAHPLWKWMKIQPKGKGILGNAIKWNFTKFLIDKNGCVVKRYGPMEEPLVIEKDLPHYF
Glutathione peroxidase 1 (Homo sapiens), sequence (P07203 whole entry, looked up): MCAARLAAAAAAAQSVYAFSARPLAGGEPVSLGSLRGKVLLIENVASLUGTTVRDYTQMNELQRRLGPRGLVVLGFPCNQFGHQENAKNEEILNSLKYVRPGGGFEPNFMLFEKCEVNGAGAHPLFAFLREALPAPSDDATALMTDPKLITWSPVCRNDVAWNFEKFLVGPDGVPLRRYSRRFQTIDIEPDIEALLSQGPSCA

CC1CCCC(=O)CCC/C=C/c2cc(O)cc(O)c2C(=O)O1 (configuration not stated)
inactive: Potency [1] | Potency [2] | Potency [3] | outcome [4] | Potency [5] | max response (CRL-7250) 3.12% | max response (HEK293) -3.13% | max response (HaCat) 2.86% | max response (NIH3T3) -2.03% | Potency (C33A) | Potency (CASKI) | Potency (Es-2) | Potency (HeLa) | Potency (Hek293T) | Potency (OV90) | Potency (Tov-21-G) | Potency (Tov112D)

C=C1[C@@H](C)[C@H]2[C@H](Cc3ccccc3)NC(=O)[C@]23OC(=O)/C=C/C(=O)CCC[C@@H](C)C/C=C/[C@H]3[C@@H]1O
inactive: Potency [7] | Potency [3] | outcome [4] | Potency [5]
active: Potency [1] 5800 nM | Potency [2] 1450 nM | Potency [6] 459 nM | Potency (CRL-7250) 1640 nM | Potency (HEK293) 1840 nM | Potency (HaCat) 20600 nM | Potency (NIH3T3) 1160 nM | Potency (CASKI) 15800 nM | Potency (Es-2) 14100 nM | Potency (Hek293T) 15800 nM | Potency (PA-1) 20000 nM | Potency (Tov-21-G) 15800 nM | Potency (Tov112D) 15800 nM

CC(=O)OC[C@]12C[C@H](O)C(C)=C[C@H]1O[C@@H]1[C@H](O)[C@@H](O)[C@@]2(C)[C@]12CO2
active: Potency [1] 4040 nM | Potency [2] 898 nM | Potency [6] 713 nM | Potency (CRL-7250) 4040 nM | Potency (HEK293) 1010 nM | Potency (HaCat) 10100 nM | Potency (NIH3T3) 1430 nM | Potency (C33A) 5620 nM | Potency (CASKI) 7940 nM | Potency (Es-2) 6310 nM | Potency (HeLa) 7940 nM | Potency (Hek293T) 1780 nM | Potency (OV90) 12600 nM | Potency (PA-1) 2000 nM | Potency (Tov-21-G) 8910 nM | Potency (Tov112D) 10000 nM
inactive: Potency [7] | Potency [3] | outcome [4] | Potency [5]

COC1CC(O[C@H]2CC[C@]3(C)C4CC[C@]5(C)[C@@H](C6=CC(=O)OC6)[C@@H](OC(C)=O)C[C@]5(O)C4CC[C@@H]3C2)OC(C)C1O (some centres not stated)
inactive: Potency [7] | Potency [3] | outcome [4] | Potency [5] | max response (NIH3T3) -14.3%
active: Potency [1] 563 nM | Potency [2] 224 nM | Potency [6] 448 nM | Potency (CRL-7250) 317 nM | Potency (HEK293) 502 nM | Potency (HaCat) 796 nM | Potency (C33A) 891 nM | Potency (Es-2) 891 nM | Potency (HeLa) 891 nM | Potency (Hek293T) 1000 nM | Potency (OV90) 3160 nM | Potency (PA-1) 891 nM | Potency (Tov-21-G) 708 nM | Potency (Tov112D) 251 nM

CC1=CC2OC3[C@H](O)C[C@@](C)([C@]34CO4)[C@@]2(CO)[C@H](O)C1=O (some centres not stated)
inactive: Potency [7] | Potency [3] | outcome [4] | Potency [5]
active: Potency [1] 1460 nM | Potency [2] 1630 nM | Potency [6] 1830 nM | Potency (CRL-7250) 3260 nM | Potency (HEK293) 1640 nM | Potency (HaCat) 14600 nM | Potency (NIH3T3) 1300 nM | Potency (Es-2) 10000 nM | Potency (HeLa) 25100 nM | Potency (Tov-21-G) 14100 nM
